Screening data (PubChem)
A selection: hits, their analogues and other compounds. The true share with any hit is near 6.7%.
T cruzi growth-1: blocks T. cruzi growth in NIH3T3 culture; AID 624255; actives 5.9% (n = 77,000); T. cruzi beta-gal in NIH3T3, GalScreen luminescence, 90 h; inhibition, % at 8.34 µM;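 active means mean inhibition above about 93%, with at least 55% of replicates each passing it, limit read from the data, passing the limit was not always enough; inconclusive means only one of those two conditions holds; inactive means neither condition holds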
C diff HTS: inhibitors of Clostridium difficile growth; Clostridium difficile clinical isolate growth, OD600, 24 h; hits give low values; growth activity, negative = inhibition, % at 16 µg/mL (by protocol); actives 0.25% (n = 86,000); AID 1259249;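 active means mean growth activity at or below -80% and every replicate also at or below -80%; inconclusive means mean at or below -80% but some replicate above -80%; inactive means mean growth activity above -80%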;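 further: 0% = DMSO wells and -100% = levofloxacin 16 µg/mL wells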
Pf Dd2 inh: inhibitors of Plasmodium falciparum Dd2 growth; activity change, % at 10 µM; P. falciparum Dd2 growth, SYBR Green, 72 h; hits give low values; actives 2.3% (n = 94,000); AID 1159554; in the data active means activity change below about -80%; inconclusive means no clear call, values can overlap the other calls
T cruzi growth-2: inhibitors of T. cruzi proliferation. AID 651739. T. cruzi beta-gal in NIH3T3, GalScreen luminescence, 90 h. actives 72% (n = 5,600). inhibition, % at 8.35 µM. shares compounds with T cruzi growth-1;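 active means mean replicate inhibition above about 95% and at least 55% of replicates individually reaching it, limit read from the data; inconclusive means only one of the two criteria is met; inactive means neither criterion is met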
T cruzi growth-3: inhibitors of T. cruzi proliferation | T. cruzi beta-gal in NIH3T3, GalScreen luminescence, 90 h | AID 651740 | shares compounds with T cruzi growth-1 | actives 21% (n = 5,600) | inhibition, % at 2.09 µM;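 active means mean inhibition above about 95%, with at least 55% of replicates also reaching it, limit read from the data; inconclusive means meets just one of the two conditions; inactive means meets neither condition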;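 further: plate controls were neutral control median for no effect and positive control median for full effect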
NIH3T3 tox: cytotoxicity in mouse NIH/3T3 fibroblasts; shares compounds with T cruzi growth-1; NIH/3T3 viability, CellTiter-Glo ATP luminescence, 90 h; cytotoxicity (signal decrease), % at 8.35 µM; actives 14% (n = 5,600); AID 651742;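 active means mean signal decrease across replicates above about 35% based on untreated-well scatter, with enough replicates individually passing, limit read from the data; inconclusive means no rule stated though some were filed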;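 further: 0% = median of neutral control wells and 100% = median of positive control wells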
NIH3T3 tox 2: cytotoxicity in mouse NIH/3T3 fibroblasts | shares compounds with T cruzi growth-1 | NIH/3T3 viability, CellTiter-Glo ATP luminescence, 90 h | inhibition, % at 24.9 µM | actives 56% (n = 5,600);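 active means mean loss of cell viability signal at or above a set limit, and enough replicates individually reaching it; inconclusive means meets only the mean limit or only the replicate share; inactive means meets neither condition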;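 further: 0% = median of neutral control wells and 100% = median of positive control wells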
The depositor's hits bear a star.

For COc1ccc(S(=O)(=O)N(C)C[C@H]2Oc3ccc(NC(=O)NC(C)C)cc3C(=O)N([C@@H](C)CO)C[C@H]2C)cc1 the results were T cruzi growth-1 -3.4, C diff HTS -1.4 and Pf Dd2 inh -17.4.
Screening CO[C@H]1CN(C)C(=O)c2ccc(NC(=O)C3CCCC3)cc2OC[C@H](C)N(CCC(F)(F)F)C[C@@H]1C returned C diff HTS -18.0 and Pf Dd2 inh -24.7.
For COC(=O)/C(=C\Nc1ccc(Oc2ccccc2OC(C)C)nc1)NC(=O)c1ccccc1 the results were C diff HTS -10.3.
For O=C(NCC1CC1)[C@@H]1[C@@H](CO)[C@@H]2Cn3c(cccc3=O)[C@H]1N2C(=O)c1ccccc1 the results were T cruzi growth-1 -17.6, C diff HTS -3.1 and Pf Dd2 inh 4.4.
Screening C[C@@H]1CN([C@H](C)CO)C(=O)c2cc(NC(=O)C3CCCCC3)ccc2O[C@@H](C)CCCCO[C@@H]1CN(C)S(=O)(=O)c1ccc(Cl)cc1 returned T cruzi growth-1 101.6*, C diff HTS 4.8, Pf Dd2 inh -85.6*, T cruzi growth-2 104.2*, T cruzi growth-3 69.3, NIH3T3 tox 10.2 and NIH3T3 tox 2 19.7.
Screening COc1ccc(NC(=O)N(C)C[C@H]2OCCCC[C@@H](C)Oc3ccc(NC(=O)Nc4cccc5ccccc45)cc3C(=O)N([C@H](C)CO)C[C@@H]2C)cc1 returned T cruzi growth-1 -11.5, C diff HTS 6.0 and Pf Dd2 inh -77.9.
For CO[C@@H]1CN(C)C(=O)c2ccc(NC(=O)Nc3cccc(F)c3)cc2OC[C@H](C)NC[C@@H]1C the results were T cruzi growth-1 27.4 and Pf Dd2 inh 7.1.
`COc1ccc(C#Cc2cnc3c(c2)C(=O)N([C@H](C)CO)C[C@H](C)[C@H](CN(C)C(=O)Nc2cccc(OC)c2)O3)cc1` gave T cruzi growth-1 42.1, C diff HTS 10.4 and Pf Dd2 inh -30.1.
`COc1ccc(C[C@@H]2CCc3cnnn3COC[C@@H](Cc3ccccc3)NC2=O)cc1` gave C diff HTS -16.9.
For C[C@H](CO)N1C[C@H](C)[C@H](CN(C)Cc2ccccn2)Oc2cc(C#CCN(C)C)ccc2S1(=O)=O the results were T cruzi growth-1 89.0, C diff HTS -3.0 and Pf Dd2 inh -28.9.
Screening COc1ccc(NC(=O)N(C)C[C@@H]2OCc3ccccc3-c3c(n(C)c4ccccc34)C(=O)N([C@@H](C)CO)C[C@@H]2C)cc1 returned T cruzi growth-1 25.5 and Pf Dd2 inh -67.4.
C[C@@H]1CN([C@@H](C)CO)S(=O)(=O)c2ccc(C3=CCCCC3)cc2O[C@H]1CN(C)CC1CCCC1 was read as T cruzi growth-1 123.3*, C diff HTS 5.0, Pf Dd2 inh -36.8, T cruzi growth-2 102.4*, T cruzi growth-3 72.6, NIH3T3 tox 120.2* and NIH3T3 tox 2 105.5*.
For O=C(Nc1cccc(Cl)c1)N[C@H]1CC[C@H](CCNC(=O)C2CCCCC2)O[C@H]1CO the results were T cruzi growth-1 -20.7, C diff HTS -8.9 and Pf Dd2 inh 12.4.
Cc1cccc(S(=O)(=O)N2C[C@@H](O)COC[C@@H]3O[C@H](CC(=O)Nc4ccc(-c5ccccc5)cc4)CC[C@H]32)c1 was read as T cruzi growth-1 119.5*, C diff HTS 13.6, Pf Dd2 inh -61.8, T cruzi growth-2 106.6*, T cruzi growth-3 73.7, NIH3T3 tox inconclusive and NIH3T3 tox 2 41.2*.
For CN(C)CC(=O)N[C@H]1CC[C@H](CCn2cc(C3CCCC3)nn2)O[C@H]1CO the results were T cruzi growth-1 7.5, C diff HTS 1.0 and Pf Dd2 inh 7.2.
For COc1ccc(CN2CC3(CCN(C(=O)C4CCOCC4)CC3)c3c(n(C)c4cc(OC)ccc34)[C@@H]2CO)cc1 the results were C diff HTS 5.3 and Pf Dd2 inh -38.4.
For CCC(=O)NC[C@H]1[C@@H](c2ccc(-c3ccccc3)cc2)[C@H](CO)N1C(=O)C1CC1 the results were T cruzi growth-1 98.0*, C diff HTS -2.0, Pf Dd2 inh 2.0, T cruzi growth-2 -19.0, T cruzi growth-3 -22.4, NIH3T3 tox -9.5 and NIH3T3 tox 2 7.9.
For N#C[C@H]1[C@@H](c2ccc(C#CC3CCCCC3)cc2)[C@H](CO)N1S(=O)(=O)c1ccccc1 the results were T cruzi growth-1 82.0, C diff HTS -18.8 and Pf Dd2 inh -34.3.
Cc1noc(C)c1NC(=O)Nc1ccc2c(c1)C(=O)N([C@H](C)CO)C[C@H](C)[C@H](CN(C)CC1CCCCC1)OCCCC[C@H](C)O2 was read as T cruzi growth-1 38.7, C diff HTS 2.0 and Pf Dd2 inh -20.9.
CC(=O)N1CCCCN2[C@@H](CO)[C@H](c3ccc(-c4ccccc4)cc3)[C@@H]2C1 was read as T cruzi growth-1 103.8*, C diff HTS -19.7, Pf Dd2 inh -12.7, T cruzi growth-2 64.9, T cruzi growth-3 45.8, NIH3T3 tox 32.4 and NIH3T3 tox 2 42.4*.
Screening C[C@@H]1CN([C@@H](C)CO)C(=O)c2cc(NS(=O)(=O)c3ccc(F)cc3)ccc2O[C@@H](C)CCCCO[C@@H]1CN(C)C(=O)Nc1cccc2ccccc12 returned T cruzi growth-1 100.6*, C diff HTS -0.8, Pf Dd2 inh -86.0*, T cruzi growth-2 103.8*, T cruzi growth-3 54.6, NIH3T3 tox 20.8 and NIH3T3 tox 2 18.5.
Screening C/C=C/c1cnc2c(c1)C(=O)N([C@@H](C)CO)C[C@@H](C)[C@H](CN(C)S(=O)(=O)c1ccc(F)cc1)O2 returned T cruzi growth-1 60.3, C diff HTS 1.1 and Pf Dd2 inh -24.6.
`CCC(=O)N1[C@H](CO)[C@H](c2ccc(C3=CCCCC3)cc2)[C@@H]1CNC1CCCC1` gave C diff HTS 17.1 and Pf Dd2 inh -75.7.
Screening C[C@@H]1CN([C@H](C)CO)S(=O)(=O)c2ccc(C3=CCCC3)cc2O[C@H]1CN(C)C(=O)c1ccncc1 returned T cruzi growth-1 70.8, C diff HTS 2.5 and Pf Dd2 inh -9.8.
Screening CS(=O)(=O)N1[C@H](CO)[C@@H](c2ccc(C#CC3CCCCC3)cc2)[C@@H]1C#N returned T cruzi growth-1 93.0, C diff HTS -2.9 and Pf Dd2 inh -44.5.
COc1ccc(NC(=O)Nc2ccc3c(c2)C(=O)N([C@H](C)CO)C[C@H](C)[C@@H](CN(C)Cc2ccc4c(c2)OCO4)OCCCC[C@H](C)O3)cc1 was read as T cruzi growth-1 inconclusive, C diff HTS 16.8, Pf Dd2 inh -62.0, T cruzi growth-2 105.0*, T cruzi growth-3 57.0, NIH3T3 tox 23.4 and NIH3T3 tox 2 29.8.
